Laboratory results taken from PubChem BioAssay AID1159580 (chemical genetic matrix, 2015).
Out of some 5,500 compounds screened, about 2,000 (36%) were called active. Not shown: some 18% with an inconclusive outcome. Rule as the data show it: active = normalized growth mostly below about 0.91 (no sharp cut-off); inconclusive = no clear call, values can overlap the other calls; inactive = mostly above about 0.92. This is one part of the list.

Test: chemical genetic growth profiling, strain panel (AID 1159580);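 also: tested at 20 µM; growth read once vehicle control cultures reached saturation at 30 °C; 1 = growth at the plate median or of vehicle wells; lower values mean less growth of the strain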
Settings: S. cerevisiae deletion strains, growth OD

Measured: normalized growth

NC(=NCCC[C@H](N)C(=O)O)N[N+](=O)[O-]
inactive: locus YAL013W, strain DEP1, hits give low values 0.99 | locus YAL021C, strain ccr4, hits give low values 1.02 | locus YAL026C, strain drs2, hits give low values 1.03 | locus YAL030W, strain snc1, hits give low values 1.02 | locus YBL061C, strain skt5, hits give low values 1.02 | locus YBR009C, strain hhf1, hits give low values 1.02 | locus YBR021W, strain FUR4, hits give low values 0.992 | locus YBR023C, strain chs3, hits give low values 1.02 | locus YBR171W, strain sec66, hits give low values 1.03 | locus YBR229C, strain ROT2, hits give low values 1 | locus YBR231C, strain swc5, hits give low values 1.02 | locus YBR279W, strain paf1, hits give low values 1.02 | locus YCL011C, strain gbp2, hits give low values 1.03 | locus YCL016C, strain dcc1, hits give low values 1.02 | locus YCL029C, strain bik1, hits give low values 0.994 | locus YCL069W, strain vba3, hits give low values 1.01 | locus YCR088W, strain abp1, hits give low values 1.03 | locus YDL005C, strain med2, hits give low values 1.03 | locus YDL035C, strain GPR1, hits give low values 1 | locus YDL040C, strain nat1, hits give low values 1.02 | locus YDL074C, strain BRE1, hits give low values 0.978 | locus YDL101C, strain DUN1, hits give low values 1 | locus YDL134C, strain PPH21, hits give low values 1.01 | locus YDL185W, strain tfp1, hits give low values 1.01 | locus YDL192W, strain arf1, hits give low values 1.01 | locus YDR001C, strain nth1, hits give low values 1.01 | locus YDR069C, strain doa4, hits give low values 1.03 | locus YDR101C, strain arx1, hits give low values 0.946 | locus YDR137W, strain rgp1, hits give low values 1.05 | locus YDR150W, strain NUM1, hits give low values 0.992 | locus YDR159W, strain sac3, hits give low values 0.991 | locus YDR162C, strain NBP2, hits give low values 1.02 | locus YDR195W, strain ref2 1.04 | locus YDR297W, strain sur2, hits give low values 1.02 | locus YDR318W, strain mcm21, hits give low values 1.01 | locus YDR334W, strain swr1, hits give low values 1.02 | locus YDR335W, strain msn5, hits give low values 1.03 | locus YDR388W, hits give low values 1.02 | locus YDR392W, strain spt3, hits give low values 1.03 | locus YDR502C, strain sam2, hits give low values 1.01 | locus YEL003W, strain gim4, hits give low values 1.02 | locus YEL037C, strain rad23, hits give low values 1.03 | locus YEL061C, strain CIN8 (second series), hits give low values 1.01 | locus YEL061C, strain CIN8, hits give low values 0.983 | locus YER015W, strain faa2, hits give low values 1.03 | locus YER016W, strain bim1, hits give low values 1.01 | locus YER110C, hits give low values 1.01 | locus YER111C, strain swi4, hits give low values 1.04 | locus YER155C, strain BEM2 (second series), hits give low values 1.06 | locus YER155C, strain BEM2, hits give low values 1 | locus YER167W, strain BCK2, hits give low values 0.998 | locus YFR010W, strain ubp6, hits give low values 1.03 | locus YGL078C, strain dbp3, hits give low values 1 | locus YGL086W, strain mad1, hits give low values 0.982 | locus YGL167C, strain pmr1, hits give low values 1.02 | locus YGL173C, strain kem1, hits give low values 1.02 | locus YGL227W, strain vid30, hits give low values 1.01 | locus YGL240W, strain doc1, hits give low values 1.04 | locus YGL248W, strain PDE1, hits give low values 1 | locus YGL253W, strain hxk2, hits give low values 1.02 | locus YGR078C, strain PAC10, hits give low values 0.972 | locus YGR135W, strain pre9, hits give low values 1.06 | locus YGR229C, strain SMI1, hits give low values 1.01 | locus YGR252W, strain gcn5, hits give low values 1.07 | locus YHR013C, strain ard1, hits give low values 1.05 | locus YHR027C, strain rpn1, hits give low values 1.02 | locus YHR030C, strain SLT2, hits give low values 0.994 | locus YHR079C, strain IRE1 (second series), hits give low values 1.01 | locus YHR094C, strain hxt1, hits give low values 1.01 | locus YHR129C, strain ARP1, hits give low values 1.01 | locus YHR142W, strain chs7, hits give low values 1.05 | locus YHR200W, strain rpn10, hits give low values 0.996 | locus YIL066C, strain RNR3, hits give low values 1.01 | locus YIL073C, strain SPO22, hits give low values 1.05 | locus YIL125W, strain kgd1, hits give low values 0.999 | locus YIR030C, strain dcg1, hits give low values 1.01 | locus YJL092W, strain hpr5, hits give low values 1.02 | locus YJL095W, strain BCK1 (second series), hits give low values 1.03 | locus YJL095W, strain BCK1, hits give low values 1 | locus YJL115W, strain asf1, hits give low values 1.04 | locus YJL129C, strain trk1, hits give low values 1.05 | locus YJL134W, strain LCB3, hits give low values 1 | locus YJL154C, strain vps35, hits give low values 1.02 | locus YJL164C, strain tpk1, hits give low values 1.02 | locus YJL166W, strain qcr8, hits give low values 1.03 | locus YJL168C, strain set2, hits give low values 0.999
